Only some compounds are listed: those with a hit (about 28% of all), similar ones and a draw of the others.
CYP2C19 inhib: blockers of cytochrome P450 2C19 activity – biochemical, luminescence, ADME assay, primary screen; P33261; CYP2C19 Supersomes, luciferin-H EGE luminescence, 30 min; inhibition, % at 5 µM; hit rate 21% among 96,000; AID 778, 2007;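 active = CYP2C19 inhibition above a set limit at 5 µM in the primary screen, cut at about 50% in these data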;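 note: plate controls were negative control wells for no effect and 2.5 mM tranylcypromine positive control for full effect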
PTK2B oligo ant: antagonists of Pyk2 self-association, primary screen, Q293 cells, FERM NanoBiT luminescence, HTS; active compounds read low; z-score (the deposit names both 25 µM and 10 µM); hit rate 0.83% among 99,000;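 active = Z-score of -3 or lower, scaled per plate to the spread of control and sample wells; inactive = z-score above -3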;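 note: negative z-score means lost luminescence so less FERM oligomerization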
CYP2C19 activ: human CYP2C19 activators, primary screen, biochemical, luminescence. Cytochrome P450 2C19 (Homo sapiens), P33261. recombinant CYP2C19, luciferin-H EGE luminescence; active compounds read high; 0 = fully inhibited enzyme, 1 = untreated enzyme. activation factor at 5 µM. 96,000 tested, under 10 active. AID 1025, 2008;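 active = activation factor of at least 2 at 5 µM in the primary screen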;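 note: 0 = wells with 2.5 mM tranylcypromine and 1 = vehicle-only wells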
CYP2C9 inh: blockers of cytochrome P450 2C9 activity – biochemical, luminescence, ADME assay, primary screen. P11712. CYP2C9 Supersomes, luciferin-H conversion. inhibition, % at 5 µM. hit rate 20% among 96,000. AID 777, 2007;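 active = blocking of liver enzyme CYP2C9 beyond about 50% at 5 µM, limit read from the data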
Target sequence (P11712 whole entry, looked up): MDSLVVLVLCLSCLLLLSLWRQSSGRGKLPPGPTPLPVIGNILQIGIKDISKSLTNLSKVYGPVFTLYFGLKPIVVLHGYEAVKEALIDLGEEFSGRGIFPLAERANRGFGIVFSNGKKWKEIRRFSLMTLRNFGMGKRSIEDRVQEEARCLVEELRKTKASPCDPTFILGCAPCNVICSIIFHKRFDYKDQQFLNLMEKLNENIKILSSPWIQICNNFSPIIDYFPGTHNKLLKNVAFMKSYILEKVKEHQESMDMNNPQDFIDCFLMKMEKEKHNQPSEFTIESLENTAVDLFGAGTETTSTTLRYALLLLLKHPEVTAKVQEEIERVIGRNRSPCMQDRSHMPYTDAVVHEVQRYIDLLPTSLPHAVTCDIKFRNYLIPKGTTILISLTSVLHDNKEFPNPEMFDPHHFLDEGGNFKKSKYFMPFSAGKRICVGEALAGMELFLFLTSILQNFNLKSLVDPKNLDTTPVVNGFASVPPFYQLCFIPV
CYP2C9 act: human CYP2C9 activators, primary screen, biochemical, luminescence. Cytochrome P450 2C9 (Homo sapiens), P11712. recombinant CYP2C9, luciferin-H conversion; active compounds read high; factor 1 = untreated enzyme, 0 = blocked. activation factor at 5 µM. hit rate 1.4% among 96,000. AID 1024, 2008;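 active = activation factor of 2 or more for CYP2C9 at a 5 µM dose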;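 note: 0 = sulfaphenazole-blocked wells and 1 = vehicle-only wells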
* marks the source's active call; other numbers are inactive results.

Cc1ccc(Oc2ccc(-c3nc(N)nc(N)n3)cc2)cc1C was read as CYP2C19 inhib 7.2, PTK2B oligo ant -1.19, CYP2C19 activ 0.9, CYP2C9 inh 3.3 and CYP2C9 act 1.
COC(=O)Cn1c(SCc2ccccc2)nc2ccccc21 was read as CYP2C19 inhib 57.7*, PTK2B oligo ant -0.41, CYP2C19 activ 0.4, CYP2C9 inh 23.3 and CYP2C9 act 0.8.
`CCCOC(=O)C1C2C=CC(C2)C1C(=O)OCC(=O)c1ccccc1` (stereo not drawn) gave CYP2C19 inhib 91.1*, PTK2B oligo ant 0.77, CYP2C19 activ 0.1, CYP2C9 inh 74.7* and CYP2C9 act 0.3.
Screening Cc1noc(C)c1C(=O)N1CCc2ccccc21 returned CYP2C19 inhib 4.6, PTK2B oligo ant 1.37, CYP2C19 activ 1, CYP2C9 inh -12.8 and CYP2C9 act 1.1.
For CN(C)S(=O)(=O)c1ccc(NC(=O)CN2CCN(C(c3ccccc3)c3ccccc3)CC2)cc1 the results were CYP2C19 inhib -3.6, PTK2B oligo ant -0.85, CYP2C19 activ 1, CYP2C9 inh 2.8 and CYP2C9 act 1.
Screening Cc1ccc(NCc2nnc(SCC(=O)Nc3cccc(O)c3)n2CC2CCCO2)c(C)c1 (stereo not drawn) returned CYP2C19 inhib 66.9*, PTK2B oligo ant -0.89, CYP2C19 activ 0.3, CYP2C9 inh 80.6* and CYP2C9 act 0.2.
For OCCN1CCN(CC#CCn2c3ccccc3c3ccccc32)CC1 the results were CYP2C19 inhib 27.8, PTK2B oligo ant 0.68, CYP2C19 activ 0.7, CYP2C9 inh -94.0 and CYP2C9 act 1.9.
O=C(Nc1ccccc1)N(C1=NCCCCS1)c1ccccc1 was read as CYP2C19 inhib 24.5, PTK2B oligo ant 0.76, CYP2C19 activ 0.8, CYP2C9 inh 14.0 and CYP2C9 act 0.9.
For COC(=O)c1ccc(Nc2nc(C)cc(C)n2)cc1 the results were CYP2C19 inhib 2.7, PTK2B oligo ant 0.12, CYP2C19 activ 1, CYP2C9 inh 7.1 and CYP2C9 act 0.9.
COc1ccc(N=C(C)C2=C(O)COC2=O)cc1 was read as CYP2C19 inhib 6.8, PTK2B oligo ant 0.87, CYP2C19 activ 0.9, CYP2C9 inh 3.6 and CYP2C9 act 1.
For Cc1cc(C)n2nc(S(=O)(=O)NC3CCCCC3)nc2n1 the results were CYP2C19 inhib 24.1, CYP2C19 activ 0.8, CYP2C9 inh -4.7 and CYP2C9 act 1.
CCCN(N=Nc1cccc([N+](=O)[O-])c1)c1cccc([N+](=O)[O-])c1 was read as CYP2C19 inhib 11.4, PTK2B oligo ant -0.59, CYP2C19 activ 0.9, CYP2C9 inh 73.5* and CYP2C9 act 0.3.
Screening O=C(Nc1ccccc1-c1nnn(CC(=O)N2CCCc3ccccc32)n1)c1ccco1 returned CYP2C19 inhib 54.4*, PTK2B oligo ant -2.14, CYP2C19 activ 0.5, CYP2C9 inh 89.8* and CYP2C9 act 0.1.
`C1=C(CCNCC2CCCCC2)CCCC1` gave CYP2C19 inhib 88.2*, PTK2B oligo ant 1.12, CYP2C19 activ 0.1, CYP2C9 inh -0.8 and CYP2C9 act 1.
Screening Oc1ccc(-c2[nH]ncc2-c2ccc(Cl)cc2)c(O)c1 returned CYP2C19 inhib 92.1*, PTK2B oligo ant -1.7, CYP2C19 activ 0.1, CYP2C9 inh 90.9* and CYP2C9 act 0.1.
Screening COc1cccc(S(=O)(=O)NCc2ccc3c(c2)OCO3)c1 returned CYP2C19 inhib 100.3*, PTK2B oligo ant -0.59, CYP2C19 activ 0, CYP2C9 inh 91.4* and CYP2C9 act 0.1.
For CCN(CC)S(=O)(=O)c1cccc(-c2cn3cc(C)ccc3n2)c1 the results were CYP2C19 inhib 60.8*, PTK2B oligo ant -1.6, CYP2C19 activ 0.4, CYP2C9 inh 67.1* and CYP2C9 act 0.3.
`O=C(CSc1ccccn1)Nc1nc2ccc(Br)cc2s1` gave CYP2C19 inhib 24.9, PTK2B oligo ant -1.49, CYP2C19 activ 0.8, CYP2C9 inh 22.0 and CYP2C9 act 0.8.
Screening O=C(CN1CCN(S(=O)(=O)c2ccccc2)CC1)Nc1ccc2c(c1)OCO2 returned CYP2C19 inhib 49.4, PTK2B oligo ant 0.12, CYP2C19 activ 0.5, CYP2C9 inh 28.7 and CYP2C9 act 0.7.
`CN(C)/C=N/c1sc2c(c1C#N)CCC2` gave CYP2C19 inhib 67.4*, PTK2B oligo ant 0.59, CYP2C19 activ 0.3, CYP2C9 inh 33.1 and CYP2C9 act 0.7.
Cn1c(=O)n(CCN2CCOCC2)c(=O)c2c1nc1n2CCN1c1ccc(Oc2ccccc2)cc1 was read as CYP2C19 inhib 12.1, PTK2B oligo ant 0.06, CYP2C19 activ 0.9, CYP2C9 inh 1.2 and CYP2C9 act 1.
For CCOC(=O)C1C(=O)C(C(C)=O)C(=O)CC1CC(C)SCC (stereo not drawn) the results were CYP2C19 inhib -23.5, PTK2B oligo ant 0.86, CYP2C19 activ 1.2, CYP2C9 inh 29.9 and CYP2C9 act 0.7.
Cc1cccc(C)c1NC(=O)C(NC=O)c1ccccc1Cl (stereo not drawn) was read as CYP2C19 inhib 38.8, PTK2B oligo ant 0.5, CYP2C19 activ 0.6, CYP2C9 inh 7.6 and CYP2C9 act 0.9.
Cc1ccc(SC(c2ccccc2)C(Cn2cncn2)C(=O)c2ccccc2)cc1 (stereo not drawn) was read as CYP2C19 inhib 99.1*, PTK2B oligo ant -1.03, CYP2C19 activ 0, CYP2C9 inh 100.3* and CYP2C9 act 0.
For N#CC1=C(N)n2c(s/c(=C\c3ccco3)c2=O)=C(C#N)C1c1ccco1 (stereo not drawn) the results were CYP2C19 inhib 5.4, PTK2B oligo ant 1.54, CYP2C19 activ 0.9, CYP2C9 inh 51.3* and CYP2C9 act 0.5.
`COc1ccc(CNC(=O)c2cnccn2)cc1` gave CYP2C19 inhib 57.9*, PTK2B oligo ant 2.21, CYP2C19 activ 0.4, CYP2C9 inh -29.9 and CYP2C9 act 1.3.
For CC(=O)c1cc2c(cc1NC(=O)CN1CCN(c3cccc(C(F)(F)F)c3)CC1)OCO2 the results were PTK2B oligo ant -0.9.
COc1ccc(S(=O)(=O)N2CCC(C(=O)NCCc3ccc4c(c3)OCO4)CC2)cc1 was read as CYP2C19 inhib 85.5*, PTK2B oligo ant 1.26, CYP2C19 activ 0.1, CYP2C9 inh -111.8 and CYP2C9 act 2.1*.
`COc1ccc(-c2nn(-c3ccccc3)cc2C(=O)Nc2nccs2)cc1` gave CYP2C19 inhib 30.0, PTK2B oligo ant -2.94, CYP2C19 activ 0.7, CYP2C9 inh 51.8* and CYP2C9 act 0.5.

Screening results deposited in PubChem by Sanford-Burnham Center for Chemical Genomics.
